In all, about 350,000 compounds went through this assay and about 2,400 (0.69%) were called active. The list comes from a sample in which actives are over-represented; it also holds similar structures and randomly drawn compounds. Values without a mark were called inactive. Cut-off read from the data, not from the text of the source: active = inhibition above about 41%; inconclusive = no clear call, values can overlap the other calls; inactive = below that.

The nature of this experiment: blockers of LMP1-induced NF-kB reporter signal – cell-based, luminescence, single point, primary screen (AID 504558).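 Note: 0% = neutral control wells and 100% = reference inhibitor control.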 The note with it: LMP1-induced NF-kappaB luciferase reporter cells, at 12.5 µM, active compounds read high. On the technique in general: A reporter such as luciferase makes a cellular process visible.
By inhibition is commonly meant the drop in the measured response relative to a control, in per cent. Regarding `NC(=O)C1(Nc2ccc([N+](=O)[O-])cc2)CCCC1`, the inhibition was 58.8% (active). Consider `NS(=O)(=O)c1cccc(NC(=O)CN2CCCc3ccccc32)c1`, for which the inhibition was -3.3%. With `CSCCC(NC(=O)c1ccco1)C(=O)Nc1cc(C)ccn1` (stereo unspecified), the inhibition is -34.2%. Consider `COc1ccc(CCN=C2SCC(=O)N2Cc2ccccc2)cc1OC`, for which the inhibition was 6.74%. Take `CC(=O)NNC(=O)c1csc(Cc2c(Cl)sc3ccc(Cl)cc23)n1`: the inhibition is 8.06%. For `CC(=NNC(=S)N1CCCCCC1)c1ccccn1`, the inhibition was 91.7% (active). The figure for `Cc1ccc2nc(-c3ccc(Br)cc3)cn2c1` is 63.8% (active); for `CCN(CC)C(=O)C(C)N1c2cccc3cccc(c23)S1(=O)=O` (stereo unspecified) it is 11.1%.

For the molecule `O=C(OCc1ccccc1)N1CCC2CC1c1ccc(-c3ccc4c(c3)OCO4)cc12` (stereo unspecified), the inhibition is -5.51%. Take `Cc1sc2nc(CC(N)=O)[nH]c(=O)c2c1-c1ccccc1`: the inhibition was -10.6%. With `Cc1cccc(-n2ncc3c(=O)[nH]c(SCC(=O)Nc4cc(C)on4)nc32)c1` the figure was -3.93%; with `O=C(COc1ccc(Cl)cc1Cl)N/N=C/c1ccccn1`, 19.3%; with `COc1ccc(CNc2nccs2)cc1`, 8.57%. As for `Cc1ccc(C(=O)Nc2sc(Cc3ccc4c(c3)OCO4)c(C)c2C(N)=O)cc1`, the inhibition is 81% (active). For `Nc1ccc(C(=O)Nc2ccccc2N)cc1`, the inhibition is 43.3% (active).

As for `COC(=O)[C@H]1C[C@H](OC(=O)NCc2ccccc2)[C@@]2(O)CN(S(=O)(=O)c3ccc(C)cc3)CC2[C@H]1C(=O)OC` (stereo partly specified), the inhibition is -13.5%. `CCOc1cc2ccccc2cc1C(=O)Nc1ccccn1`: the inhibition is -13.7%. With `CC(=O)Nc1ccccc1NC(=O)c1cc(C)cc(C)c1` the figure was -2.05%; with `O=C(NCc1nnnn1-c1ccc(Cl)cc1)c1ccc2c(c1)OCO2`, -8.64%. As for `CCN(CC)C(=O)N(CC)Cc1ccccc1`, the inhibition is 2.28%. Turning to `CC(C)c1cc(N=O)cc(C(C)C)c1O`, the inhibition is 11.3%. In the case of `O=S1(=O)CCN(C2CCCCCCCCCCC2)CC1`, the inhibition is 3.93%. For the molecule `Nc1ccccc1-c1nc2ccncc2[nH]1`, the inhibition was 2.17%. As to `Nc1nc(SCc2ccc([N+](=O)[O-])cc2)c2ncn(C3OC(CO)C(O)C3O)c2n1` (stereo unspecified), the inhibition was -5.79%. `COCOCCn1cc(CN2CCS(=O)(=O)N(Cc3ccc(-c4ccccc4)cc3)C(CC(C)C)C2=O)nn1` (stereo unspecified): the inhibition is 1.98%. Regarding `Cc1cccc(S(=O)(=O)N(C)C[C@H]2OCc3cnnn3CCCC(=O)N([C@@H](C)CO)C[C@H]2C)c1`, the inhibition was 2.93%. Turning to `O=C(N/N=C/c1ccccn1)c1cccc(NC(=O)c2ccc(Cl)cc2)c1`, the inhibition was -0.655%. With `CCCCCCCCCCOC(=O)C[N+](C)(C)CC1CCCCC1O` (stereo unspecified) the figure was 51% (active). Regarding `COc1ccc(OC)c(/C=C/C(=O)OCC(=O)Nc2ccc3c(c2)OCCO3)c1`, the inhibition was 0.837%. The figure for `Cc1ccc(-c2cn3cc(C)ccc3n2)cc1` is 82% (active).

As for `C[C@@H]1CN([C@@H](C)CO)C(=O)CCCn2nncc2CO[C@H]1CN(C)Cc1ccc(C(F)(F)F)cc1`, the inhibition is -1.15%.

Regarding `C[C@H](CO)N1C[C@H](C)[C@@H](CN(C)C(=O)c2cccc(F)c2)Oc2cc(-c3cncnc3)ccc2S1(=O)=O`, the inhibition was -0.771%. For `O=C1c2ccccc2C(O)N1Cc1ccccc1Cl` (stereo unspecified), the inhibition is -5.54%.

As to `Cn1nc(N)c2ncc(C(Cl)(Cl)Cl)nc21`, the inhibition was 1.82%. `CNC(=O)C[C@H]1C(=O)N(c2ccc(OC)cc2)C[C@@H]1Cc1ccccc1`: the inhibition was -2.06%. As to `CN1OC[C@@H]2CN(S(=O)(=O)c3cccc(C(F)(F)F)c3)[C@H](c3ccc(-c4cc5ccccc5o4)cc3)C[C@@H]21`, the inhibition was 23.8%. In the case of `Cc1cc(C)n(-c2nnc(N3CCN(c4ccccc4)CC3)nn2)n1`, the inhibition is -13.2%. With `CCN1C(=O)[C@H]2[C@@H](c3ccccc3)N[C@]3(CCCN(Cc4ccc(C)cc4)C3=O)[C@H]2C1=O` the figure was -1.4%; with `COc1cccc(/C=C/c2ccc3ccccc3n2)c1OC(C)=O`, 56.9% (active); with `Cc1ccc([C@H]2N[C@]3(CCCN(Cc4ccccc4)C3=O)[C@H]3C(=O)N(Cc4ccccc4)C(=O)[C@@H]23)cc1`, 4.09%. As to `COc1cccc(/C=C/C(=O)Nc2ccc3c(c2)OCCO3)c1`, the inhibition was 58.7% (active). With `O=C(COC(=O)/C=C/c1ccc(Cl)cc1)NC1CCS(=O)(=O)C1` (stereo unspecified) the figure was -1.97%; with `CN1OC[C@@H]2CN(C(=O)c3ccc(-c4ccccc4)cc3)[C@H](c3ccc(-c4cccc(F)c4)cc3)C[C@@H]21`, -3.6%; with `COc1ccc(C(=O)/C=C/Nc2ccccn2)cc1`, 67% (active). In the case of `CCOc1ccc(NC(=O)c2cc(C)nc3ccccc23)cc1`, the inhibition was -0.28%. As to `CCOc1cc(/C=N/NC(=O)c2ccncc2)cc(Br)c1O`, the inhibition was -1.49%. The figure for `CC1CN(C(=O)c2cccc(NS(=O)(=O)c3ccc(Br)cc3)c2)CC(C)O1` (stereo unspecified) is 0.834%; for `COc1cc(OC)nc(N/N=C(\c2ccccc2)c2ccncc2)n1` it is 3.44%. Consider `O=C(c1ccccc1)N1CCN(C(=O)c2cc3nc(-c4ccccc4)cc(C(F)(F)F)n3n2)CC1`, for which the inhibition is 6.54%. Turning to `O=C(CSc1ccc(-c2ccco2)nn1)NCc1ccc2c(c1)OCO2`, the inhibition is -3.64%.

In the case of `Oc1ccccc1N1CCN(C(=S)NCc2ccccc2)CC1`, the inhibition was 0.986%.

With `Cc1ccc2cc(/C=N/Nc3ccc(C(=O)O)cc3)c(Cl)nc2c1`, the inhibition is -63.4%.

As to `COC(=O)c1[nH]c2ccccc2c1NC(=O)CN1CCCc2ccccc21`, the inhibition was -17.6%. Regarding `CCOC(=O)CN/C=C(\C#N)c1ccc(F)cc1`, the inhibition is 1.95%.

For the molecule `NC1=CC(=O)C(=O)c2cccnc21`, the inhibition was 12.1%. For `O=C(c1ccc2nc(N3CCOCC3)sc2c1)N1CCN(c2ccc(Cl)cc2)CC1`, the inhibition is 3.45%.

The record behind these values is PubChem BioAssay AID504558 (Broad Institute, 2011).
